# Assay outcomes as filed in PubChem.
# Compounds with a hit are over-represented: about 19% of the library has one in this group of screens.
# TDP1 block = TDP1 (human) enzyme inhibition; 350,000 compounds, 0.28% hits; Q9NUW8; AID 485290; recombinant TDP1, AlphaScreen DNA substrate cleavage; Potency, µM (titrated, usually from 130 µM), for inactives: at the top dose activity change, negative = inhibition, most hits filed as inhibitors; note: potency is the fitted concentration of half-maximal effect; % is set by controls: 0 for no effect and ±100 for the full control effect; nearly all actives have a fitted effect of over 40% in size
# Target sequence (Q9NUW8 whole entry, looked up): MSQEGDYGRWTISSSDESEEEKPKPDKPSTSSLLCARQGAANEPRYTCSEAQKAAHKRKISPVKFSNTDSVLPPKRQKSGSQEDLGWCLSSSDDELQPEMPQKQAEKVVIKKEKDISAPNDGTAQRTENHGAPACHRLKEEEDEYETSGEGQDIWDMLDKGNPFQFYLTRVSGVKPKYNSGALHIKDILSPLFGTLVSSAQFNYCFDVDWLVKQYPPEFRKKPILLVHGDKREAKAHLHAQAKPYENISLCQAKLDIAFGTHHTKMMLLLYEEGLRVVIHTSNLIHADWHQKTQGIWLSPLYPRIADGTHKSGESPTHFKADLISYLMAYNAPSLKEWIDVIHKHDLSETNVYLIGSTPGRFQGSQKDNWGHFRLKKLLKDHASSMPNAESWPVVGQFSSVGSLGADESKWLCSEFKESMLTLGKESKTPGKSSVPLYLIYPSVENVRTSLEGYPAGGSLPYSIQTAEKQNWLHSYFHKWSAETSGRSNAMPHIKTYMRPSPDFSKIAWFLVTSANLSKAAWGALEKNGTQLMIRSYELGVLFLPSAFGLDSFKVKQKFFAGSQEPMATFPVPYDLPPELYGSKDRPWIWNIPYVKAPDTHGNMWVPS
#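 Recombinant human Tdp1 (E. coli-expressed, 1 nM final) preincubated with compounds 15 min at room temperature, then 5'-biotin/3'-phosphotyrosine-FITC DNA substrate (15 nM final) added for 5 min. AlphaScreen beads (10 ug/ml final) added 10 min; cleavage lowers signal.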
# IL-1B inflam inh = inflammasome signaling inhibition, IL-1 beta readout. THP-1 LPS/ATP IL-1B secretion, AlphaLISA, 16 h; active compounds read low. activity change, % at 57.5 µM. 360,000 compounds, 4.7% hits. AID 743279; in the data active = activity change below about -50%; inconclusive = mostly about -30% to -49%; note: % is set by controls: 0 for no effect and ±100 for the full control effect
#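 Secreted IL-1B measured by AlphaLISA bead assay after 16 h compound exposure of THP-1 cells; compounds (final up to 57.5 uM) added 1 h before LPS (250 ng/mL) and ATP (1.25 mM) stimulation; lower signal means less secretion.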
# HepG2 tox = kills HepG2 cells in TGF-b inhibitor counter-screen; HepG2 CAGA-GFP viability, ATP luminescence, 18 h; Potency, µM (titrated, usually from 46.1 µM), inactives show at the top dose activity change, negative = cytotoxicity, most hits filed as cytotoxic; 410,000 compounds, 0.76% hits; AID 588856; note: potency is the fitted concentration of half-maximal effect
#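 HepG2 CAGA-GFP cells (1000/well, DMEM with 1% FBS) received compound, then TGF-beta at 500 pg/mL final, and were incubated 18 hours at 37 degrees C. Viability was read by CellTiter-Glo luminescence. Media-only wells were set as complete cell-killing and DMSO as no toxicity.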
# DT40 TDP1 CPT = growth inhibition of DT40 Tdp1-/-;hTDP1 cells with camptothecin (screen for TDP1 inhibitors); chicken DT40 Tdp1-/-;hTDP1 cells + 20 nM CPT, ATP luminescence, 48 h; Potency, µM (titrated, usually from 46.2 µM), for the others: at the top dose activity change, negative = growth inhibition, most hits filed as inhibitors; 420,000 compounds, 12% hits; AID 686979; note: potency is the fitted concentration of half-maximal effect; % is set by controls: 0 for no effect and ±100 for the full control effect; nearly all actives have a fitted effect of over 55% in size
#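 Chicken DT40 Tdp1-/- cells complemented with human TDP1, 400 cells/well, exposed to compounds plus 20 nM camptothecin for at least 48 h at 37 C; viability read as ATP content by CellTiter-Glo luminescence.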
# TGFb SMAD3 inh = TGF-b pathway inhibition. HepG2 CAGA-GFP TGF-b/SMAD3 reporter, GFP fluorescence, 18 h; TGF-beta stimulated, 500 pg/mL final. Potency, µM (highest dose often 46.1 µM), without a hit: at the highest dose activity, negative = inhibition, usual class: inhibitors. 410,000 compounds, 1.2% hits. AID 588855; note: potency is the fitted concentration of half-maximal effect; % is set by controls: 0 for no effect and ±100 for the full control effect; nearly all actives have a fitted effect of over 65% in size
#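 GFP signal (ex488/em500-530) from TGF-beta-stimulated HEPG2 CAGA-GFP cells, 500 pg/mL final, 18 h at 37 degrees C in DMEM plus 1% FBS, normalized to unstimulated and DMSO-stimulated controls.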
# TDP1 cell noCPT = qHTS for Inhibitors of human tyrosyl-DNA phosphodiesterase 1 (TDP1): qHTS in cells in absence of CPT. DT40 Tdp1-/- hTDP1 cells, no CPT, ATP luminescence, 48 h. Potency, µM (titrated, usually from 46.2 µM), without a hit: at the highest dose activity change, negative = growth inhibition, most hits filed as inhibitors. 420,000 compounds, 15% hits; note: potency is the fitted concentration of half-maximal effect; % is set by controls: 0 for no effect and ±100 for the full control effect; nearly all actives have a fitted effect of over 55% in size
#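 Chicken DT40 Tdp1-/- cells complemented with human TDP1, screened without camptothecin (DMSO vehicle only), 400 cells/well. Compounds pin-transferred, cells incubated at 37 °C for at least 48 hr. Growth read as ATP-dependent luminescence (CellTiter-Glo, 30 min at RT).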
# * marks the source's active call; other numbers are inactive results; ? = inconclusive; nt = no result shown; [ ] = dose if it differs, or a comment. Unless noted, calls come from the whole dose curve; as a rule, active = well fitted curve in the direction sought with a large enough effect; inconclusive = small, poorly fitted or top-dose-only effect, or another doubt; inactive = no such curve, though single readings can be large; an effect the other way counts as inactive or inconclusive.
SMILES,TDP1 block,IL-1B inflam inh,HepG2 tox,DT40 TDP1 CPT,TGFb SMAD3 inh,TDP1 cell noCPT
Oc1c(Cl)cc(Cl)cc1/C=N/c1nccs1,2%,-13,-8%,26µM*,-27%,?
Cc1ccccc1OCC(=O)Nc1nnc(S(=O)(=O)N2CCCCCC2)s1,3%,nt,-3%,-19%,-24%,-18%
CCC1CCCCN1CCCNC(=O)c1ccc2c(c1)sc1nc(-c3ccc(F)cc3)cn12 (centres undefined),-4%,nt,-47%,4.1µM*,-15%,2.6µM*
CCOC(=O)c1cc(S(=O)(=O)N2CCN(c3ccc(F)cc3)CC2)[nH]n1,1%,nt,-19%,16µM*,-5%,18µM*
COC(=O)C1=C(C)N(Cc2ccccc2)C(=NCc2ccccc2)N[C@H]1c1cccc(F)c1,nt,0,-112%,16µM*,?,8.2µM*
COc1cccc(Cn2c(=O)c(-c3ccc(F)cc3)nc3cnc(N(C)C)nc32)c1,nt,nt,nt,3%,nt,9%
Fc1ccc(-c2csc3ncnc(Nc4ccc(N5CCOCC5)cc4)c23)cc1,8%,-58*,-10%,15µM*,15%,23µM*
O=c1c(O)c(-c2ccc(O)c(O)c2)oc2cc(O)ccc12,-8%,-83*,-29%,23µM*,?,6.7µM*
O=c1c(-c2ccc(Cl)cc2)nc2cnc(N3CCOCC3)nc2n1C1CC1,nt,nt,nt,-4%,nt,12%
CCc1ccc2oc(C(=O)Nc3cccc(C(F)(F)F)c3)cc(=O)c2c1,-6%,nt,5%,-22%,-1%,-25%
COc1ccc(C2=Nc3ccccc3NC(=O)C2N(CCc2cc(OC)cc(OC)c2)C(C)=O)cc1 (centres undefined),nt,?,-5%,23µM*,-21%,?
COc1cc(Br)cc(/C=N/NC(=O)Cc2ccc(C(F)(F)F)cc2[N+](=O)[O-])c1O,-1%,76,16µM*,1.8µM*,10µM*,2.6µM*
COc1ccc(Nc2nc(N)nc(CSC(=S)N3CCCCC3C)n2)cc1 (centres undefined),nt,-62*,-22%,?,-21%,18µM*
COC(=O)C(Cc1c[nH]c2ccccc12)NC(=O)c1ccc2nc[nH]c2c1 (centres undefined),9%,-68*,0%,12%,-1%,10%
Clc1cccc(-c2sc(Nc3ccccc3)n[n+]2-c2ccccc2)c1Cl,nt,0,-10%,?,7%,18µM*
O=C(NCCc1ccccc1)c1ccccc1NC(=O)C1CC=CCC1C(=O)O (centres undefined),3%,32,-4%,15µM*,-20%,16µM*
Nc1ncnc(Nc2ccc(F)cc2)n1,-2%,14,0%,6%,-2%,15%
CCn1cc(CNC(=O)c2cccc([N+](=O)[O-])c2)cn1,0%,6,-26%,7%,-6%,13%
CCOC(=O)c1cc(-c2ccccc2)n(CCCC(=O)Nc2ccc(C)cc2C)c1C,-3%,nt,-26%,?,0%,?
CCC(=O)Nc1nnc(Sc2ccc(N(C)C)cc2)s1,45µM*,15,1%,-6%,-7%,-1%
O=C(O)c1ccc2nc(-c3ccco3)c(-c3ccco3)nc2c1,-11%,8,-2%,-10%,-6%,-24%
O=C1c2cccc3cccc(c23)C(=O)C1(O)O,nt,-94*,2%,1µM*,?,2.3µM*
O=S(=O)(Nc1ccccc1)c1ccc(-c2cnc(C3CC3)o2)cc1,3%,9,-47%,3.7µM*,?,2.3µM*
CC1(C)CC(=O)C(C=Nc2ccc3c(c2)OCO3)=C(O)C1,-5%,1,-16%,-26%,11%,-10%
CCOc1ccc(OC(=O)c2c(-c3ccccc3Cl)noc2C)cc1,-8%,nt,-5%,?,-8%,21µM*
SMILES,TDP1 block,IL-1B inflam inh,HepG2 tox,DT40 TDP1 CPT,TGFb SMAD3 inh,TDP1 cell noCPT
COc1ccccc1Nc1cc(N2CCOCC2)c2nonc2c1[N+](=O)[O-],3%,6,-11%,0%,2%,?
COc1cccc(CN(C)C(=O)c2ccccc2Sc2ccccc2C#N)c1OC,5%,-1,-3%,?,3%,?
Cc1oc2ccc(O)c(CN(C)Cc3ccccc3)c2c1C(=O)Nc1ccccc1,9%,nt,1.8µM*,9.2µM*,?,8.2µM*
CCOC(=O)c1ccc(NC(=O)Cn2cc(C(=O)C3CC3)c3ccccc32)cc1,-3%,nt,-24%,?,-6%,?
CCc1cc(-c2[nH]ncc2-c2ccc3c(c2)OCO3)c(O)cc1O,10%,-89*,-94%,18µM*,?,11µM*
Cc1cccc(N2CCN(CCCNC(=O)c3nnc(Cc4c(F)cccc4Cl)o3)CC2C)c1 (centres undefined),-4%[12.3 µM],nt,-32%,23µM*,-6%,?
CC(C)(C)NC(=S)NNC(=O)[C@H]1C[C@@H]1c1ccccc1,4%,1,-42%,?,-33%,?
CCC(C)NC(=O)C1=CCN(S(=O)(=O)c2ccc(C)cc2)CC1 (centres undefined),nt,-9,-2%,2%,3%,12%
COc1ccc(-c2onc(C)c2C)cc1S(=O)(=O)NCC1CCN(Cc2cc(C)ccc2C)CC1,5%,nt,16µM*,?,?,16µM*
COc1ccc(S(=O)(=O)N(C)C[C@H]2Oc3ccc(NS(=O)(=O)c4ccccc4)cc3CC(=O)N([C@H](C)CO)C[C@@H]2C)cc1,0%,-2,-30%,?,?,?
Cc1cccc(N2CCN(C(=O)CC(NC(=O)c3ccccc3Cl)c3ccccc3)CC2)c1C (centres undefined),3%,-4,0%,18µM*,?,?
CCN(CC)c1ccc(C(=C2C=CC(=[N+](CC)CC)C=C2)c2ccccc2)cc1,28%,-120*,1.8µM*,0.16µM*,?,0.15µM*
COc1ccccc1NC(=O)CCS(=O)(=O)c1cc2c3c(c1)CCN3C(=O)CC2,nt,nt,-1%,?,-2%,-8%
